Data taken from ChEMBL document CHEMBL3988442, “University of Dundee, Small-Polar-MMV Screening Library” (2021).
Where “and” joins values, the source holds several entries; their conditions need not be identical. Equal values may be shown once. For some assays here: Potency and affinity values are given separately.

Experiments:
Set-up in all cases: scale not given: direction of the effect not stated beside the values
[1] = target: Protein translocase subunit SecA (Escherichia coli (strain K12)) (UniProt P10408); experiment: Assay to Identify E. coli SecA ATPase Inhibitors; format: functional; conditions: 30 µM
Sequence of Protein translocase subunit SecA (Escherichia coli (strain K12)) (P10408 whole entry): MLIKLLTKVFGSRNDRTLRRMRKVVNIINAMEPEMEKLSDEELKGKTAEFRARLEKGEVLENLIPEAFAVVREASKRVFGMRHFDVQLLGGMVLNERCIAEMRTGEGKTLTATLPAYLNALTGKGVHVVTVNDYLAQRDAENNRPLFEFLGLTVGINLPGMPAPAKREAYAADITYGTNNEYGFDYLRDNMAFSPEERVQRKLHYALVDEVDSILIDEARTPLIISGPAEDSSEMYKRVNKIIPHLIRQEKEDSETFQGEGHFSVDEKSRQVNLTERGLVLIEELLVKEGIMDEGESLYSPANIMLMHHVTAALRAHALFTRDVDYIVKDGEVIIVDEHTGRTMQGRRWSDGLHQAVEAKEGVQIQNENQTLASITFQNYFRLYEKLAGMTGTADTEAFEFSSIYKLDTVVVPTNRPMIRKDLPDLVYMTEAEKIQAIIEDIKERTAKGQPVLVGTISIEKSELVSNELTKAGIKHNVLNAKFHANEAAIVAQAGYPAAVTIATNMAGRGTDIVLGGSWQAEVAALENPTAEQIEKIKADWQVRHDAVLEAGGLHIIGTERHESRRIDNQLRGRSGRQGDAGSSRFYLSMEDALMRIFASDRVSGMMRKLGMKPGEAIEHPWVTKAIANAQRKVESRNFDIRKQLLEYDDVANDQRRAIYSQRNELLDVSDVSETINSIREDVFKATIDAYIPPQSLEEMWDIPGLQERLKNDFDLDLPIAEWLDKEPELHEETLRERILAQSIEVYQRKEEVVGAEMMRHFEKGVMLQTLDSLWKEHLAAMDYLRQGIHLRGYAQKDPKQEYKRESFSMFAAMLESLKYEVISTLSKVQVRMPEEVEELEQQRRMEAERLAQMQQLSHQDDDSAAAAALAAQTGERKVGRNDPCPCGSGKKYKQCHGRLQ

[2] = target: T1, Ubiquitin-activating enzyme e1, putative (Leishmania donovani (strain BPK282A1)) (UniProt E9BSI1); experiment: Leishmania donovani Ubiquitin Activating Enzyme (LdE1); format: functional; conditions: 30 µM
T1 sequence (whole entry): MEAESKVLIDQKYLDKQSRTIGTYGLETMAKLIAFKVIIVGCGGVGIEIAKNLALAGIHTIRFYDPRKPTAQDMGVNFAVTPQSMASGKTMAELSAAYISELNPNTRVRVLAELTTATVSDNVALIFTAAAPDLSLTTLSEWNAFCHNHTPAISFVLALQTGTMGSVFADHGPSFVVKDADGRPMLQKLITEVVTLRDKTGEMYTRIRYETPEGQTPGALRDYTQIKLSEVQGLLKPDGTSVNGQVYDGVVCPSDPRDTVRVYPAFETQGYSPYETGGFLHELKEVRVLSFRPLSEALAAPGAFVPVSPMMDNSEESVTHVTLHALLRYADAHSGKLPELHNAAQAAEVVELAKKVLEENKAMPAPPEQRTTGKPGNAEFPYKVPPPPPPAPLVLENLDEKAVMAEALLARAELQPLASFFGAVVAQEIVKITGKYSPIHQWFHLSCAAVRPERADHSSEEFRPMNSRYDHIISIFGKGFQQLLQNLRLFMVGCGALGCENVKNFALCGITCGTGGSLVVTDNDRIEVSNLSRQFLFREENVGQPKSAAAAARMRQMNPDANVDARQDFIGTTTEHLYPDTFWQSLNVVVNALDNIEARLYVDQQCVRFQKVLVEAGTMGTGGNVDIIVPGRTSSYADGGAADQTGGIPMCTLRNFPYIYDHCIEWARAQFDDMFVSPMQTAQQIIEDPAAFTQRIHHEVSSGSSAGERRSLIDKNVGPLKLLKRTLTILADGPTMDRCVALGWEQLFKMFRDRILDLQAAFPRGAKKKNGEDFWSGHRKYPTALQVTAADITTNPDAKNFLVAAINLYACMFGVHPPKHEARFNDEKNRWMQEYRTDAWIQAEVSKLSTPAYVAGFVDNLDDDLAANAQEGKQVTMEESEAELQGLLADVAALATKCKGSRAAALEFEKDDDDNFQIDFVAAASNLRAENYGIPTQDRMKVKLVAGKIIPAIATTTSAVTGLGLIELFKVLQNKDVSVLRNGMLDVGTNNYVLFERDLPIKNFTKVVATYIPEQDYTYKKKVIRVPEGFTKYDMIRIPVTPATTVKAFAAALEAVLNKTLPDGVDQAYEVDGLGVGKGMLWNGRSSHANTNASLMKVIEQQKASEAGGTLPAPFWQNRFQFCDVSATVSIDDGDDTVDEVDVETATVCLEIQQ

[3] = target: AMP-activated protein kinase, AMPK (Homo sapiens) (UniProt P54646+O43741+P54619+Q9UGJ0+Q9Y478+Q13131+Q9UGI9); experiment: AMP-dependent Kinase enzyme assay. An in vitro enzyme assay that detects ADP turnover that is directly proportional to AMPK activity. This uses naive AMPK that is activated during the assay with MK-8722; format: functional; conditions: 30 µM
[4] = target: Sialic acid-binding Ig-like lectin 9 (Homo sapiens) (UniProt Q9Y336); experiment: Hs-Siglec9 ALPHAscreen SOP 20170721; conditions: 10 µM
Sequence of Sialic acid-binding Ig-like lectin 9 (Homo sapiens) (Q9Y336 whole entry): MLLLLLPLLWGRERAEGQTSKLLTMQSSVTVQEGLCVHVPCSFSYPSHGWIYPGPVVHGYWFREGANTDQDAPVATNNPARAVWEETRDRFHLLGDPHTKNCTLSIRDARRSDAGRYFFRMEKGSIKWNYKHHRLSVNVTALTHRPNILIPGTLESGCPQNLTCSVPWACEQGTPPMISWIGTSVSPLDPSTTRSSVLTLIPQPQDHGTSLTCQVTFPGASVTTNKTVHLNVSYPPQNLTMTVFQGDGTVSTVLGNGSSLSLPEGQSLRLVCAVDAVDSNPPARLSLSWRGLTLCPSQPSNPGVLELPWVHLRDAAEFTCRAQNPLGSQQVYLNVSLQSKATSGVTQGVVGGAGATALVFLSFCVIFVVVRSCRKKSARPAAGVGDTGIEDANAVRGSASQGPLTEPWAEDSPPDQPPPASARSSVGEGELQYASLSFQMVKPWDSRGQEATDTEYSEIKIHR

[5] = test system: Trypanosoma cruzi; experiment: Trypanosoma cruzi phosphomannomutase and mannose-1-phosphate guanylyltransferase assay; format: functional; conditions: 10 µM
[6] = target: T2, Arginase-2, mitochondrial (Homo sapiens) (UniProt P78540); experiment: in vitro enzyme assay to detect the production of urea directly proportional to the activity of Arginase II; format: functional; conditions: 33.3 µM; further: in the data most compounds retested in dose-response had high values
T2 sequence (whole entry): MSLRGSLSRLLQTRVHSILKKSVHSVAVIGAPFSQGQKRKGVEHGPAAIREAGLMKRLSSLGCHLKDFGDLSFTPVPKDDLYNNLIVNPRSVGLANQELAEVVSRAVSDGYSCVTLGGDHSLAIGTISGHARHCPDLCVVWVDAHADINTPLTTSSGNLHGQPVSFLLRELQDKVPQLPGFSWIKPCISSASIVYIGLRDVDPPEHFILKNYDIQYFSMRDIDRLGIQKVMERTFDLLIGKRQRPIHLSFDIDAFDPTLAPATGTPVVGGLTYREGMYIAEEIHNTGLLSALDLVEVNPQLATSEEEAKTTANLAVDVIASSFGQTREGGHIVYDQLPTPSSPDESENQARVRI

[7] = target: T3, Proteasome subunit beta (Trypanosoma cruzi) (UniProt O96673); experiment: Trypanosoma cruzi proteasome chymotrypsin-like activity (TcProtChymo) assay.; further: in the data most compounds retested in dose-response had high values; format: functional; conditions: 9.37 µM
T3 sequence (whole entry): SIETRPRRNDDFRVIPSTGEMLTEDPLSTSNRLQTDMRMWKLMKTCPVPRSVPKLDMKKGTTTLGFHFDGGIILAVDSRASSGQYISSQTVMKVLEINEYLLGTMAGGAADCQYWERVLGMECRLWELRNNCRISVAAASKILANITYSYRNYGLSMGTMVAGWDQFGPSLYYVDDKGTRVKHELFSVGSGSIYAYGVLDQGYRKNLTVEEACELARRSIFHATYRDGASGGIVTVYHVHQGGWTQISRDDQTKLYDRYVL

[8] = test system: N/A; experiment: Trypanosoma cruzi proteasome luciferase counter-screen; format: functional; conditions: 9.37 µM
[9] = organism: Homo sapiens; experiment: To identify inhibition of the IFN signalling (Jak-Stat) pathway via expression of an eGFP reporter gene under the control of an IFN-stimulated response element (ISRE) containing MxA promoter.; format: functional; conditions: 30 µM
[10] = target: T4, Tyrosyl-tRNA synthetase, putative (Trypanosoma cruzi (strain CL Brener)) (UniProt Q4DSP6); experiment: Trypanosoma cruzi tyrosyl tRNA synthetase (TcYRS) _High Tyrosine SOP; format: functional; conditions: 30 µM; further: in the data most compounds retested in dose-response had high values
T4 sequence (whole entry): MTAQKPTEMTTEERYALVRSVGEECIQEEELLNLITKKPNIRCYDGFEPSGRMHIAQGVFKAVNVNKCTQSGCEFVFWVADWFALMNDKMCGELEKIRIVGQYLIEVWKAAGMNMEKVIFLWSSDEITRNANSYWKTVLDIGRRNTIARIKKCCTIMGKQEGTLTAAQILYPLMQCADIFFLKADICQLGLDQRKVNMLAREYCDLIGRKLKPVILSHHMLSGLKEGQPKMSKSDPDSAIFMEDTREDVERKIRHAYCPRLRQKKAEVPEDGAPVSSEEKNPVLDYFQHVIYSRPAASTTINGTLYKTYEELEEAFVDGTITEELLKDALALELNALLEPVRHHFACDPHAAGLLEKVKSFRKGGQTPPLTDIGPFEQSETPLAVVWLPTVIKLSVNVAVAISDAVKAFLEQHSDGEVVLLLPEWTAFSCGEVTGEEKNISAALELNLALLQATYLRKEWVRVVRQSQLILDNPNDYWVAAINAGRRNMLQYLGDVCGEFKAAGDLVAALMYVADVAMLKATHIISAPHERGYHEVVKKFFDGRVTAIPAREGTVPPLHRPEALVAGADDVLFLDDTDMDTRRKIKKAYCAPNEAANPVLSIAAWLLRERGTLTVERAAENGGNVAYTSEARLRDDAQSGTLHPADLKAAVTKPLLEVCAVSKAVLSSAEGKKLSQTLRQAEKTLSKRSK

[11] = target: T4, Tyrosyl-tRNA synthetase, putative (Trypanosoma cruzi (strain CL Brener)); experiment: Trypanosoma cruzi tyrosyl tRNA synthetase (TcYRS) SOP; format: functional; conditions: 30 µM
[12] = target: Chromo domain-containing protein 1 (Saccharomyces cerevisiae (strain ATCC 204508 / S288c) (Baker's yeast)) (UniProt P32657); experiment: ScCHD-1 Enzyme Inhibition Assay; format: functional; conditions: 30 µM; further: in the data most compounds retested in dose-response had high values
Sequence of Chromo domain-containing protein 1 (Saccharomyces cerevisiae (strain ATCC 204508 / S288c) (Baker's yeast)) (P32657 whole entry, the tested form may be a part): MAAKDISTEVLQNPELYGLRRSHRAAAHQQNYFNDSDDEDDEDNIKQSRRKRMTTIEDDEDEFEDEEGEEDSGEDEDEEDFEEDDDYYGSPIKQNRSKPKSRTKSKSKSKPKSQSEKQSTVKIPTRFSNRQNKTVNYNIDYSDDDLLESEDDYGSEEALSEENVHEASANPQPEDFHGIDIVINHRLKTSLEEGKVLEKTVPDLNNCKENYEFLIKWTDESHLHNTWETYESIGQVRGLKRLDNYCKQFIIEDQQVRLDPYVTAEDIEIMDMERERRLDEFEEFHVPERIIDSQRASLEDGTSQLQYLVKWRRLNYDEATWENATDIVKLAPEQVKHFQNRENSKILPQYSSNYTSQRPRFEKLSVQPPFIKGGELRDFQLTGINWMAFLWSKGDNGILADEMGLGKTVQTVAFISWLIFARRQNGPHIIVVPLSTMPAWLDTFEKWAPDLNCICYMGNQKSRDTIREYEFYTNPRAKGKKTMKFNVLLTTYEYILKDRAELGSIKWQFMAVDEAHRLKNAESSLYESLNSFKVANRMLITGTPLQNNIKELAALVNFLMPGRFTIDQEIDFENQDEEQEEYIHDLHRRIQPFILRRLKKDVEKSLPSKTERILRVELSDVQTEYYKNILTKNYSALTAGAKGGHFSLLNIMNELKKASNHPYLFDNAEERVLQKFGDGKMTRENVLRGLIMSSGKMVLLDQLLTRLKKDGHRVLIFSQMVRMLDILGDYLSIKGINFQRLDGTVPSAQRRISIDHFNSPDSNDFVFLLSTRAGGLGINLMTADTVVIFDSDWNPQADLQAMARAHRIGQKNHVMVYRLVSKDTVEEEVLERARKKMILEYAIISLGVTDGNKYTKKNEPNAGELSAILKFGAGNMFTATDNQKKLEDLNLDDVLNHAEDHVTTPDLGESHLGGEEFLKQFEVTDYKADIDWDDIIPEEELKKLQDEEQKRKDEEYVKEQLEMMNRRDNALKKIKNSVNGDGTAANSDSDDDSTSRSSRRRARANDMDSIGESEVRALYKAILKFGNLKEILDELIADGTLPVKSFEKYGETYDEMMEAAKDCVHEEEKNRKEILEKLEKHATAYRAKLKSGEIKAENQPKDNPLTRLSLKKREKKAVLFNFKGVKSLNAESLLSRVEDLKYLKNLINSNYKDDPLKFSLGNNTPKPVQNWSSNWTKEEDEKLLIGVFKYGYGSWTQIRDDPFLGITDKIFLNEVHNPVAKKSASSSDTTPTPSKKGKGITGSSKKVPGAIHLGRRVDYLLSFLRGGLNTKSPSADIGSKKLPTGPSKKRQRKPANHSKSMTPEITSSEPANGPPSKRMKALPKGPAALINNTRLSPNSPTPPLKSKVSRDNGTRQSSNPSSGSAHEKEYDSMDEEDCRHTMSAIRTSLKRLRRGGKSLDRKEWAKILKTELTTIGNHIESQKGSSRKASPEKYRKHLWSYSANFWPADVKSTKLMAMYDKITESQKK

SMILES	Percent Effect [1] [%]	Percent Effect [2] [%]	Percent Effect [3] [%]	Percent Effect [4] [%]	Percent Effect [5] [%]	Percent Effect [6] [%]	Percent Effect [7]	Percent Effect [8]	Percent Effect [9] [%]	Percent Effect [10] [%]	Percent Effect [11] [%]	Percent Effect [12] [%]
Cc1ccc(NCc2cncc3c2CCN(C(=O)C2CC=CC2)C3)nn1	-0.965	5.33	-0.665	8.87	1.74	-24.9	30.2% and 30.4% and 33.3%	16.9% and 15.1%	-6.99	13.5	32.5	-6.63
CN1CCCC1c1ccc(C(=O)N2CCc3ccccc3C2)s1 (stereo unspecified)	-3.53	-16.2	2.64	-7.08	-3.81	-2.73	74.8% and 75.3% and 64.5%	44.8% and 43.9%	16.1	3.23	-3.7	7.75
Cc1ccc(S(=O)(=O)Nc2ccc(-n3cccc3C(=O)O)c(C)c2)s1	-4.28	5.26	12.2	2.35	-5.55	9.47	29.7% and 25.9% and 32.3%	14.7% and 12.8%	-7.51	-9.57	-15.6	4.9
Cc1cc(C2CCCN(C(=O)c3c(C)noc3C)C2)n[nH]1 (stereo unspecified)	-3.57	2.63	9.83	9.23	0.292	-20.1	16.6% and 37.9% and 18.8%	18% and 16.2%	-5.01	7.45	7.79	-1.42
Cc1cccc(NC(=O)c2sccc2C)n1	-3.25	23.7	-0.39	-12.7	3.99	-16.6	91.2% and 92.2% and 77.2%	69.5% and 70.4%	16.1	1.06	13	-7.3
CN(C(=O)Cc1ccc(NC(=O)NC2CCC2)cc1)c1ccccc1	-9.26	5.26	-0.53	9.14	4.58	0	41.9% and 43.6% and 48.1%	15.8% and 14.9%	9.37	4.25	15.6	-19
O=C(Nc1ccccn1)C1CC(=O)N(Cc2ccccn2)C1 (stereo unspecified)	-2.05	15.8	1.82	8.62	-4.97	2.37	26.3% and 37.5% and 33.2%	28% and 30%	-8.07	3.19	7.79	-4
COCCN(Cc1ccoc1)C(=O)c1c(F)cccc1Cl	-4.43	5.2	10.7	9.59	-5.62	5.81	2.44%		-5.55	3.17	11.5	-5.12
COc1ccc(-n2cnnc2SCCC#N)cn1	-2.65	8	0.911	11.1	4.38	18.2	11.3%		-11.2	6.01	21	-6.98
Cn1ncc2c(=O)[nH]c(CN(Cc3cccc(F)c3)C3CC3)nc21	-4.78	15.6	1.73	-0.0963	8.05	3.92	16.1%		-5.95	8.74	24.4	-7.35
Cc1nc(NCc2ccc(C)o2)cc(C(=O)N2CCOCC2)n1	-5.2	15.6	-13.8	14.3	9.14	-55.2	10.5%		4.67	4.3	8.64	-6.33
CCC(CNC(=O)Nc1cnn(CC)c1)N1CCCC1 (stereo unspecified)	0.765	17.7	-9.29	-3.26	-6.33	3.04	8.27%		8.67	3.45	16.5	-5.82
COc1c(CNCCNC(=O)c2ccco2)c(C)nn1C	-4.26	2.7	-4.46	0.652	-1.39	-0.185	4.31%		11.3	3.96	11	0.206
Cn1cc(CN2CCCN(C(=O)c3cc(Cl)cn3C)CC2)cn1	-2.96	13.2	-8.7	-2.03	-6.39	-3.45	20.6%		28	1.47	7.32	-9.82
CN(Cc1nc(N)c2ccccc2n1)C1CCCN(c2cccnn2)C1 (stereo unspecified)	-4.12	-5.2	-10.2	5.86	7.49	-1.07	13.3%		-0.131	9.71	14.6	-9.67
CN(C)C(=O)N1C[C@@H]2COC[C@]2(CNS(C)(=O)=O)C1	-1.78	-2.7	5.5	5.41	-1.27	2.87	16.8%		-0.0949	0	-5.13	3.04
c1cc(OCc2ccc3c(c2)OCO3)ccc1CNC1CC1	7.84	0	0.713	-11.4	-6.91	-18.9	97.3% and 98.3% and 97.4%	85.2% and 85%	14.4	-2.13	0	38.5
O=C1NCC2(CCCN(Cc3ccccc3F)C2)Oc2ccccc21 (stereo unspecified)	1.88	12.2	9.79	-6.32	-2.77	5.34	9.52%		9.51	3.23	9.09	-14.2
Cc1cnn(CC2CN(CCc3ccncc3)CCO2)c1 (stereo unspecified)	-4.16	5.48	0.214	-1.34	-0.783	3.18	4.08%		-14.5	3.23	5	-0.563
CC(Oc1ccccc1C(F)(F)F)C(=O)NCC(N)=O (stereo unspecified)	-4.95	5.41	0.686	-2.42	4.3	-1.67	12.9%		-26.2	12.9	15.8	2.04
CC(O)CNCc1ccc(OCc2ccc3c(c2)OCCO3)cc1 (stereo unspecified)	0.112	10.5	0.644	-9.17	-3.6	-2.37	61.5% and 58.6% and 62.4%	31.4% and 28.6%	-4.62	1.06	5.2	-3.79
Cc1nn(-c2ccccc2)nc1C(=O)N1CCCC1c1cnn(C)c1 (stereo unspecified)	-5.15	0	-0.474	2.1	-2.32	-4.99	0.539%		12.6	2.97	6.1	7.07
